This passage reports z-score results from PubChem BioAssay AID1508600 (Functional Genomics Laboratory (NCATS/FGL), 2020).

Out of some 53,000 sequences screened, about 3,700 (7%) were called active. This excerpt belongs to a sample that is enriched for actives. Values without a mark were called inactive.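 The calls were made as follows: active = gene knockdowns whose robust z-score for IL-1 alpha signal is at least 2 or at most -2, so actives lie on both sides; inactive = the rest.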

This assay in a line: Components of the Cytosolic LPS Sensing Pathway: Gene Identification via Genome-wide siRNA Screen.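 Also: robust z of the log signal after scaling to non-targeting control siRNA wells of the plate.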 Conditions: RAW264.7 macrophages, IL-1a HTRF, actives lie on both sides, screened at 100 nM (by protocol), cells primed 5 h with Pam3CSK4 first. In outline:
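Cells (RAW264.7, 1×10^4 per well) were transfected with siRNA at 100 nM and cultured 48h at 37 degrees C. Pam3CSK4 was added for 5 hours; LipidA transfection followed for 24 hour. IL-1a was then measured by HTRF.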
In general terms: Time-resolved FRET reads energy transfer from a long-lived donor to a nearby acceptor.
In the case of GCUCUUAGAGAUUUGUUUGTT against Usp14, the z-score was 0.389.

In the case of GCCAUGUGAUCGAAUCCAGTT against Clip2, the z-score was -0.0773.

GGUAACAUACUAAAAGAAGTT against Vmn2r10: the z-score was -1.21.

Regarding GGACUACCGAACAAGAGAATT against Zfp318, the z-score is 0.241.

Regarding GCCUAAACCUGAGUUAUAATT against Lrig1, the z-score was 2.34 (active).

In the case of CCCAUCAUCUUCCCAUUCGTT against Olfr146, the z-score is -0.204.

For the sequence GGUGAUCUGGACCAAGAUGTT against Lcp1, the z-score was -0.52.

Turning to GGAUGUUUUCCCGACAAGATT against Angptl1, the z-score was -1.27.

In the case of CGUGGGACCUGGUAUGUAATT against Slc22a12, the z-score is 2.79 (active).

With GGCAGCUUUCCUAUUGAAUTT against Tex19.1, the z-score is 0.233.

For GGUCUAUCCCAUCAUGCCUTT against Clcnka, the z-score is 0.583.

In the case of GGCCUACAGCUGGAAAGAATT against Chrm1, the z-score is 0.418.

Consider CCCAGAAUUGAACUAAAAATT against Mrpl32, for which the z-score is -0.488.

As for GGUACCAACGUGUAUGGCATT against Gpaa1, the z-score is 0.182.

GGUGGAGAUUAUUCAUGUUTT against Dpp8: the z-score was 2.31 (active).

GGUUUCUUGCCAAGAAAUUTT against Asic5: the z-score is -0.359.

As to GGGAAAGAAUGGUGUGGAATT against Dlx4, the z-score was -1.97.

Turning to GGGAGACUUGUCAUGCACATT against Slc45a2, the z-score was 0.728.

For the sequence GCUAAAAGGCUACGGGAGUTT against Bhlhe23, the z-score is -0.266.

Take GGAGCGAUUCACAAAUUACTT against Tapt1: the z-score is 3.05 (active).

In the case of GGCUAAAAUAAGCAAUCUGTT against Optc, the z-score is -1.35.

As for GGCGAAUGGAAGAUAAUGCTT against Stxbp3, the z-score was -0.233.

On to “GGAUUACGGUGGGAUCAUGTT against Faxc”, for which the z-score is -1.38.

For the sequence GGCUCUGAAAAUUGAACACTT against Cep83, the z-score was 0.0736.

Take GGGUAAAGGAGAUUGUGAUTT against Ppfibp2: the z-score is -0.103.

Regarding GCUCUUUGGUCGAGAACCATT against Mup5, the z-score is -2.42 (active).

On to GGUUACUCCUUUUUAUGUATT against Bex1, for which the z-score is -1.1.

For the sequence GGGUUUUCGGGAGAUCUGUTT against Ltbp4, the z-score is -0.44.

UAUUUCUCCCUUGCUGGUATT against Gm5168: the z-score was 1.18.

As for GGAGAAUCCUGUUUUUUGUTT against Elp4, the z-score was 0.43.

Take GGUAACCUAGUGUAAGUUUTT against Atg2b: the z-score was -0.0782.

Take GCAACGAGGUACUGUUUUATT against Rab7b: the z-score is 0.626.

Consider GGUGACACACUAGUAGACUTT against Sclt1, for which the z-score was 3.47 (active).

Take “GGGAAAGGGUUUUUUAUUCTT against Slc1a1”: the z-score was -0.177.

For the sequence “GGGACUACCAUUUGUUAAUTT against Tktl1”, the z-score is 0.751.

Take GCCAGUUAUCACUUAACCCTT against Cmc1: the z-score was -0.514.

For GAUGAUUGACGACAUGGAATT against Rgs9bp, the z-score was 0.656.

Regarding GGACAUUUUUGUCUCUAAATT against Pacc1, the z-score is 0.167.

AUGGAAAAAGUGCACAAUCTT against Olfr1061: the z-score was 2.34 (active).

Turning to GGCGAAUUAAUUAACCGCCTT against Abcb10, the z-score was 0.798.

With GGGAGAAAAAGGCAUUUUUTT against Them5, the z-score is 0.46.

In the case of GCACUAAGCUUUAUUCAUCTT against Mast2, the z-score was -0.0104.

For the sequence GGGAACCAGUACAAUUACATT against Glt8d1, the z-score is -0.755.

Regarding GGGUAACAACCAUGUCCGUTT against Pspn, the z-score was 1.26.

GGUGUUAUCAGAAUUCAGATT against Cars: the z-score is 2.6 (active).

For GGACUCAGAUAUCUUUCAGTT against Adck1, the z-score was -0.328.

Regarding GGCAAUACUGGAAGGGUGUTT against Eps15, the z-score is -1.03.

On to GGAAGAAUCGGAUCAAGAUTT against Dpep2, for which the z-score was 0.153.

Turning to “GGAUUCUGAACACUUUUUCTT against Pot1a”, the z-score was -2.02 (active).

Regarding GGAACACGAAUCAUUUAUGTT against Eif4ebp2, the z-score is 0.351.

As for CCAGAUAGGUAAAAAACAATT against Acta2, the z-score was -0.562.

For the sequence GGGCCAAGAGCUUCUUUGATT against Ahr, the z-score was -1.46.

In the case of GGGUGACCUUUACGUCUUCTT against Reep1, the z-score was 0.0877.

Consider GCCACUGGAGUAUAGCCAGTT against Pcnx3, for which the z-score was 0.019.

In the case of GGGACAGUAGAAGAUGUAGTT against Got2, the z-score was -0.706.

Take GGGCUUUAUUCAUCCACUCTT against 1700067P10Rik: the z-score is 1.52.

As to GGAAAAAGAGGAUGAGUGCTT against Gm4861, the z-score was 2.01 (active).

Turning to GCCUUGAAAUGUCUGUAGCTT against Nkiras1, the z-score was 0.981.

As for GCCAACGAAAAAUGACCUCTT against Wnt2, the z-score was -0.046.

Take GGUGCUGAUGGGAGAUAGUTT against 1700010H22Rik: the z-score is -0.851.

On to GCAGUGUUGUCAAAACUUGTT against Mtfmt, for which the z-score was 1.54.

CGUCUACCCGGAAUUUCAGTT against Sdha: the z-score is -1.42.

On to GGAUUUUGCUGUUUUGGAATT against Dsc1, for which the z-score is 0.41.

For CCGAGUGGUUAGCUACCAGTT against Ccl24, the z-score was 2.4 (active).

In the case of CCACAUGAUCCUAACUUUGTT against Pqbp1, the z-score was -0.157.

On to GCCGUUUUAUUCACGUGAATT against Erp27, for which the z-score is -1.36.

For GGGAAGCAAAUCUAUACCCTT against Tnfrsf11a, the z-score was -0.243.

Turning to GGUUUUCUACAGGAGAGACTT against 9430015G10Rik, the z-score is 1.33.

Take GGUUCGAGUUUCAUACUAUTT against Padi4: the z-score is 2.56 (active).

With GGGUUUCUGUUUGAUUCCATT against Gria1, the z-score is -0.747.

Consider GGACCAUGAGACGAUGGGATT against Dysf, for which the z-score was 0.167.

For GGAGACUCUCACCUAUCAUTT against Doc2g, the z-score is -0.458.

In the case of GGUGUUUACUCCGUACCCATT against Tbrg4, the z-score was -2.

With GCUAAGAUUCCUUCCAGUATT against Adm2, the z-score is 0.98.

GCUAAUCGAAGUUGAAAUUTT against Soga3: the z-score is -0.316.

GGGUGAUGCCCUUGAAUCUTT against Twf2: the z-score was 2.48 (active).

On to CCAGCUAGUGAUGUCAAAATT against Bri3bp, for which the z-score was -0.0406.

Regarding GGGAGGAGAGGACAAAUUATT against Ywhae, the z-score was 1.66.

In the case of GGGAUUUUCAAAGUGAGAATT against Pmaip1, the z-score is -0.502.

Regarding GGGCUGUGAGCUCUGUUCATT against Rspo1, the z-score was 0.188.

Consider GCACUCAUUGCCAGGGUCATT against Pycard, for which the z-score was -2.54 (active).

GGUCCAUACUCCUAAAGAATT against Mpzl1: the z-score is -0.727.

Consider CCUACAUCAGGUCAGCAAGTT against Mrto4, for which the z-score was 1.26.

With GCUUGUGCGAGUGUUGGAUTT against Has1, the z-score was 2.21 (active).

Turning to GGCAGUUAGUAAGUUUAAATT against Eif5a2, the z-score is 1.22.

With GGAUCCUGCAUAUCUCAAATT against Mrps18c, the z-score is 0.186.

Consider GGUCAUAGAGACAGACUACTT against Lcn12, for which the z-score was -0.378.

Consider GCAGCUACUACACCAACCATT against Dlx2, for which the z-score is -2.46 (active).

On to GCACUUACUCUUCAACGGGTT against Yae1d1, for which the z-score was 1.87.

Consider CCCACUUAUAUAUGUAGUUTT against Wdyhv1, for which the z-score was 0.282.

Regarding GGAGCAGUUGUGUUUAACATT against Psg17, the z-score is 0.596.

Take CCAUUGAACAGCAGAUUGGTT against Atp7a: the z-score is 0.81.

Regarding UUGUUCAAGAGCUAGAGAUTT against Atg2a, the z-score is 0.811.

Take GGGACAUUUCCAUCCUUUUTT against Prdx6b: the z-score is -1.28.

GGACUGUGACAUAUUCUUUTT against Zfp54: the z-score is 2.74 (active).

For GGGUGCCUAGCAGAUGAACTT against Sp110, the z-score was -0.912.

Regarding GCUCAGAAGUCCAAGAUACTT against Casp12, the z-score is -1.86.

For GGGUAACAUGAAGAUCAAUTT against Rnf19a, the z-score was 0.488.

For the sequence GGAGUGAAAUAUGGAGUUGTT against Dhrs7b, the z-score is 0.787.

In the case of CUACAGUGGCAAUAAUAUUTT against Rpl30, the z-score is 0.425.

Consider CGCCAAUAUGGCCAUUGACTT against Ikzf2, for which the z-score is -0.304.

For GGAGGAGAACAGCAAUCUUTT against Speer4d, the z-score was -2.38 (active).

As to GGACAAACUCCGAGACUCCTT against Utf1, the z-score is -0.339.

Take CGGUCCUGAAUGAUCCUACTT against Gp2: the z-score was 0.969.

In the case of GGCAUCAAGCAAUUCACUCTT against Zfp455, the z-score was 1.14.

Consider GGUUUUGAAAUUCCAGAAUTT against Nol9, for which the z-score is -0.22.

GGAGCGAGGAAUCAAUGUUTT against Prss8: the z-score was 2.86 (active).
